FAS-TE inh = FAS thioesterase domain inhibitors, primary screen, biochemical, fluorescence intensity, uHTS | 0.67% of 360,000 active | Fatty acid synthase (Homo sapiens), P49327 | AID 602261, 2012 | inhibition, % at 15 µM | recombinant FAS-TE, OMFH fluorogenic substrate, fluorescence endpoint;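 active = compounds whose normalised, plate-corrected inhibition of enzyme fluorescence in the single-dose primary screen is 50% or more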;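 note: 0% = DMSO with enzyme and 100% = substrate without enzyme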
MPTP inh = mitochondrial permeability transition pore inhibitors, primary screen, biochemical, isolated mouse mitochondria, absorbance. Ca2+ swelling absorbance, 30 min. inhibition, % at 10 µM. 1.4% of 360,000 active. AID 602449, 2012;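 active = inhibition of 50% or more, scaled per plate between neutral and stimulator controls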;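 note: 0% = DMSO wells given calcium and 100% = 1 mM EGTA wells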
H9c2 protect = cardioprotection against H2O2-induced cell death, primary screen, uHTS, H9c2 cells, ATPLite luminescence; 0.63% of 360,000 active; H9c2 cardiomyocytes, H2O2 injury protection, 2 h; AID 588492, 2011; protection from H2O2 cell death, % at 20 µM;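 active = compounds giving at least 50% protection of heart cells from peroxide-induced death in the single-dose screen, raw or plate-pattern-corrected value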;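 note: 0% = DMSO wells with peroxide and 100% = DMSO wells without peroxide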
aDG glyco up = activators of alpha-DG glycosylation, primary screen, uHTS, Pro5-aDG cells, AlphaScreen. alpha-DG glycosylation AlphaScreen (IIH6); 0% Pro5, 100% B10-LARGE cell signal. activation, % at 10 µM. 0.22% of 360,000 active. AID 624168, 2012;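 active = activation of at least 8% versus controls, or a plate z-score of at least 8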;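 note: Pro5 are CHO cells carrying HIG-tagged alpha-DG that lacks glycosylation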
Mot1-301 SUMO = yeast Mot1-301 growth rescue at high temperature, primary screen, SUMOylation pathway inhibitor project, S. cerevisiae, ATP luminescence, 38.5C; S. cerevisiae Mot1-301 growth rescue; percent above DMSO median, 100 means doubled; growth rescue, % at 18.8 µM; 1% of 320,000 active;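 active = every valid replicate shows activation above 250% relative to neutral control wells; inactive = the rest, any valid replicate at or below 250%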;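 note: OY570 slx delta 5 strain wells were the positive control but not used for scaling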
CR mimetic SO = reduction of superoxide in aged yeast, primary screen, HTS; S. cerevisiae aged cells, superoxide DHE fluorescence; stronger effect = lower value; 0.18% of 330,000 active; superoxide response (% of plate mean), % at 10 µM;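 active = superoxide response under a set limit, about three screen SD below normal, cut at about 65% in these data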;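 note: yeast aged for seven days with compound at 30 °C before DHE staining; 100% = average MFI of all compound-treated wells on the plate with controls excluded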
Rh123 counter = fluorescence retest of MPTP screen hits in isolated mitochondria, single concentration; 78% of 5,000 active; inhibition, % at 10 µM; shares compounds with MPTP inh; AID 624504, 2012; membrane potential, Rhodamine 123 fluorescence; in the data active = inhibition above about 22%;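 note: 0% = DMSO vehicle and 100% = positive control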
MPTP abs DR = mitochondrial permeability transition pore inhibitors, dose response, biochemical, absorbance, uHTS hits; isolated mitochondria swelling; 58% of 780 active; shares compounds with MPTP inh; IC50, µM; in the data active = IC50 below about 20 µM
MPTP cs DR = fluorescent counter-screen in isolated mitochondria, dose response, counter-screen for MPTP inhibitor project, biochemical, fluorescence, uHTS hits; shares compounds with MPTP inh; isolated mitochondria counterscreen, fluorescence read-out; IC50, µM; 49% of 780 active; in the data active = IC50 below about 80 µM
Numbers without * were called inactive; i = inactive; x = not tested or not shown. In the library only some 3.8% were active in any assay of this set; here they are far more common.

SMILES	FAS-TE inh	MPTP inh	H9c2 protect	aDG glyco up	Mot1-301 SUMO	CR mimetic SO	Rh123 counter	others
S=C(Nc1ccc(Cl)c(Cl)c1)N1CCN(c2ccccn2)CC1	-1	1	2	0	-16	98	x
CCN(C(=O)COC(=O)c1cccc(S(=O)(=O)NCc2ccccc2)c1)c1ccccc1	10	-1	-2	0	x	x	x
COc1ccc(CCNC(=O)CCS(=O)(=O)c2ccc3c(c2)CCN3C(C)=O)cc1OC	-7	-2	2	0	x	98	x
Cc1cc(Cl)ccc1NC(=S)NCc1ccc(S(N)(=O)=O)cc1	-3	-1	-3	0	-5	98	x
CNc1nc(-c2ccc(S(=O)(=O)N3CCCCC3)cc2)cs1	12	-1	-7	0	4	131	x
O=C(O)C1C2CCC(O2)C1C(=O)Nc1ccc(F)c(Cl)c1 (stereo not given)	-10	0	7	0	13	116	x
S=C(Nc1ccc(Br)cc1)N1CCn2cccc2C1c1cccnc1 (stereo not given)	7	97*	-4	0	x	x	92*
COC(=O)C[C@H]1C[C@H]2c3cc(NC(=O)C4CCC4)ccc3O[C@H]2[C@H](CO)O1	-8	-3	16	0	x	x	x
COC(=O)c1cc(NC(=S)Nc2cc(Cl)cc(Cl)c2)cc(C(=O)OC)c1	29	83*	-27	0	-8	83	75*
CC(=O)N1c2ccccc2C(C)(c2ccccc2)CC1(C)C (stereo not given)	6	0	2	0	-7	98	x
CC(=O)Nc1ccc(NCCc2ccco2)cc1	-13	-1	1	0	x	x	x
COc1ccc(-c2nc3ccc(C)cn3c2NCc2ccccc2)cc1SC1CCCCC1	17	98*	-20	1	185	106	95*
COc1cc(S(=O)(=O)N2CCCC2)c(C)cc1C	-6	-1	-1	0	31	110	x
CC1CC1C(=O)N1CCN(S(=O)(=O)c2cc(C(F)(F)F)cc(C(F)(F)F)c2)CC1 (stereo not given)	1	101*	0	0	1	109	102*
O=C(CCN1C(=O)/C(=C/c2ccccc2)SC1=S)N1CCCCCC1	8	77*	-8	0	116	97	82*
CC(Sc1nc2ccccc2c(=O)n1CCCN1CCOCC1)C(=O)N1CCc2ccccc21 (stereo not given)	-5	1	0	0	x	x	x
O=C(CSc1ccc(F)cc1)NC(=O)c1ccccc1	-3	2	8	0	x	x	x
O=C(N/N=C/C1C(c2ccccc2)C1(Cl)Cl)c1cccc(Cl)c1 (stereo not given)	3	75*	7	0	24	98	80*
CCn1c(SCC(=O)N(C)CC(=O)Nc2ccc(OC)cc2)nnc1-c1ccco1	-8	-1	-4	0	2	122	x
COc1ccc2nc(C)cc(SCC(=O)N/N=C/c3cccc4ccccc34)c2c1	1	128*	-15	0	4	90	-7	MPTP abs DR=>100;MPTP cs DR=>80
CCCCOc1ccc(-c2nc(-c3cccnc3)no2)cc1	20	64*	-24	1	-28	89	1	MPTP abs DR=14*;MPTP cs DR=14*
CCOC(=O)c1sc(NC(=O)Nc2ccc(Cl)cc2)cc1C	18	116*	-21	0	10	107	47*
CSc1ccc(C(=O)C2CCCN(C(=O)c3ccc4c(c3)OCO4)C2)cc1 (stereo not given)	6	-1	-9	0	-9	94	x
CN1CCN(/N=C/c2ccc(Cl)c(Cl)c2)CC1	-5	90*	-3	0	3	114	-4
COc1ccc(Cn2cc(CN(C)C3CN(Cc4cn(Cc5ccc(OC)cc5)nn4)S(=O)(=O)C3)nn2)cc1 (stereo not given)	-12	-1	x	0	x	x	x
SMILES	FAS-TE inh	MPTP inh	H9c2 protect	aDG glyco up	Mot1-301 SUMO	CR mimetic SO	Rh123 counter	others
CC1(C)CC(=O)C=C(c2cn[nH]n2)C1	-7	0	7	0	x	x	x
CCOC(=O)c1sc(NC(=O)CSc2ccccn2)c(C#N)c1C	-5	3	-4	0	18	93	x
COC(=O)CC(NC(=O)CN1CCN(c2ccc(F)cc2)CC1)c1cccc(F)c1 (stereo not given)	-3	1	-3	0	14	102	x
O=C(Nc1ccc(C(F)(F)F)cc1)C1CCN(S(=O)(=O)c2ccc(N3CCCC3=O)cc2)CC1	7	92*	-11	2	6	103	88*
Cn1c(-c2ccc3c(c2)OCO3)cnc1NCc1ccccc1	-10	1	5	1	-1	98	x
Cc1cc(C(=O)CSc2nc(N)cc(=O)[nH]2)c(C)n1-c1ccc(OC(F)F)cc1	3	98*	-17	1	-8	105	89*
CCOC(=O)c1sc(=S)n(C)c1NC(=O)c1cccc(Br)c1	5	51*	-14	0	8	97	76*
CC1CCN(CCNC(=O)c2ccc3c(=O)n(Cc4ccc(Cl)cc4)c(=S)[nH]c3c2)CC1	5	90*	-16	0	-1	76	-18
O=C(Nc1ccc(Cl)cc1)NC1CCCCC1Cc1ccco1 (stereo not given)	20	105*	-20	0	24	104	83*
CC1OC2CC(=O)OC2C2=C1C(=O)c1c(O)cccc1C2=O (stereo not given)	11	10	-17	0	x	x	x
OC(c1ccc(F)cc1)c1nc(-c2ccncc2)cs1 (stereo not given)	1	65*	-28	0	x	x	57*
Cc1noc(C)c1CSc1nc2ccccc2nc1NS(=O)(=O)c1ccc(Cl)cc1	14	88*	-22	0	-13	114	87*
Nc1nonc1C(=O)NCCNCc1ccccc1OCc1ccccc1F	-4	4	-2	3	1	83	x
O=C(NCCCSc1ccccc1)c1cc(Br)ccc1O	24	75*	-19	0	-9	82	86*

Compound activity (PubChem)
